The campaign covered roughly 400,000 compounds. About 2,100 (0.53%) were called active. About 14% were inconclusive and are not listed. No rule for the calls is given here. For the sample, actives were picked, then their nearest neighbours and some compounds at random.

Ataxin-2 (Homo sapiens), sequence (Q99700 whole entry): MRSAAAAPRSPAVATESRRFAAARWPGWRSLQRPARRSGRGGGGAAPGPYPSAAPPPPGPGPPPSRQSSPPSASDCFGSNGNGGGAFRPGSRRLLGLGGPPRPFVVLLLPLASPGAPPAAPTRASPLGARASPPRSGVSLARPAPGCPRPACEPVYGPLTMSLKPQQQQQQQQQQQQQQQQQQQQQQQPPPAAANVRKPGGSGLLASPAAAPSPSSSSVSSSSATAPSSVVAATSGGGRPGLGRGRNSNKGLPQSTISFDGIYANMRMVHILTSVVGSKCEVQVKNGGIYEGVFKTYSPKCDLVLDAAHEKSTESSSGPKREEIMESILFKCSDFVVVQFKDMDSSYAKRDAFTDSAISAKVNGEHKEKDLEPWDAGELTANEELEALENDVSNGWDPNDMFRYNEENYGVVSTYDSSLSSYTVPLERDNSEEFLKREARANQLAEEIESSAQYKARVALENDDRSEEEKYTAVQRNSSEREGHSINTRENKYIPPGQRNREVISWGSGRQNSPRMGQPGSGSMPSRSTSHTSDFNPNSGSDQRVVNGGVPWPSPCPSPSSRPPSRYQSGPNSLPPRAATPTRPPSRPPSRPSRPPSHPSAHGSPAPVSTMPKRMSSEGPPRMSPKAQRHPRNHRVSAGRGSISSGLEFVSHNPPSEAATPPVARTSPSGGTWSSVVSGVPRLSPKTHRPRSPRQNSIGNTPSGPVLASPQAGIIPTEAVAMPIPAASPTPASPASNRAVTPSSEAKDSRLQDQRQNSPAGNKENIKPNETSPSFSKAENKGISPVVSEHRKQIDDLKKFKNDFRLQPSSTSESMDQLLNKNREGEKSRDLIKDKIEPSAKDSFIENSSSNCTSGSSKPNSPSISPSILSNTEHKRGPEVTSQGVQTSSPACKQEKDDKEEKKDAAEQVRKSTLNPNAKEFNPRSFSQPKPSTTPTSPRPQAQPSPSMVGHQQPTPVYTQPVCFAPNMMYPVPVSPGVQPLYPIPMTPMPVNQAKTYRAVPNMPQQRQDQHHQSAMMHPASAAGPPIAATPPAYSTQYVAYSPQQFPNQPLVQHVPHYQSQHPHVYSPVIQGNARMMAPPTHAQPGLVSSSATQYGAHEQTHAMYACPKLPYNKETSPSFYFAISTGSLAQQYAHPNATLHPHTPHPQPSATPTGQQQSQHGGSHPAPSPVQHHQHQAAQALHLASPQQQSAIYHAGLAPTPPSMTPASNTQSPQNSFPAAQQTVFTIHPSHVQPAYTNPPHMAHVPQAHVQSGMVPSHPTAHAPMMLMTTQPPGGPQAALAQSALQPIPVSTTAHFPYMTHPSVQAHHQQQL

The test concerns the target Ataxin-2 (Homo sapiens) (UniProt Q99700). Description: qHTS for Inhibitors of ATXN expression. Type of test: functional.
As to `N=c1c(C(=O)NCC2CCCO2)cc2c(=O)n3ccccc3nc2n1Cc1ccc(F)cc1` (stereo unspecified), the Potency result was “inactive”.

Regarding `CC1=NN(c2ccccc2)C(=O)/C1=C/C=C/c1ccc(N(C)C)cc1`, the Potency was 17.8 µM (active).

Regarding `CC(=O)Nc1ccc(NC(=O)CC2CCCC2)cc1`, the Potency entry is “inactive”.

Regarding `c1ccc(-c2nc(N3CCCCC3)nc3ccccc23)cc1`, the Potency entry was “inactive”.

For `CC(C)C[C@@H](CN1CCC[C@@H]1CN1C(=O)C(=O)NC[C@@H]1Cc1ccccc1)N1C[C@H](Cc2ccc(O)cc2)N(CC2CCCCCC2)C(=O)C1=O`, the Potency was 28.2 µM (active).

`CN(C)C(=O)CCc1ccc2c3c([nH]c2c1)[C@]1(C)[C@@H](C(=O)N2CCCCC2)C[C@H](CC(=O)NCC24C[C@H]5C[C@@H](C2)C[C@@H](C4)C5)C(=O)N1CC3`: the Potency is 39.8 µM (active).

Take `CC(=O)Nc1sc2c(c1C(N)=O)CCN(Cc1ccccc1)C2`: the Potency entry is “inactive”.

Consider `COc1ccc(/C=N/Nc2cc(C)nc3ccc(OC)cc23)c(OC)c1`, for which the Potency result was “inactive”.

Turning to `CN(C)/C=N/c1nc2nccc(-c3cccs3)n2n1`, the Potency result is “inactive”.

For the compound `O=C(O)CCCC(=O)N1CCN(c2nc(-c3ccccc3)c3ccccc3n2)CC1`, the Potency entry is “inactive”.

As to `Cc1nc(NCC2CC2)c2nnn(Cc3ccccc3)c2n1`, the Potency result was “inactive”.

With `O=C(NCCOc1ccccc1Cl)c1cccc2c1C(=O)c1ccc(Cl)cc1S2(=O)=O`, the Potency was 35.5 µM (active).

Take `O=C(NCCN1CCCOC1=O)C(=O)NCCN1CCCOC1=O`: the Potency entry was “inactive”.

Consider `CSc1nc(N2CCOCC2)nc2ccc(C)cc12`, for which the Potency entry is “inactive”.

Take `Cc1c(CC(=O)NCCC(C)C)c(=O)oc2cc3c(cc12)CCC(C)(C)O3`: the Potency is 39.8 µM (active).

Turning to `O=C(N[C@@H](Cc1ccccc1)C(=O)OCc1ccccc1)c1[nH]cnc1C(=O)N1CCN(c2ccccc2)CC1`, the Potency is 22.4 µM (active).

For `CCn1c(=O)c(C(=O)Nc2ccc(C)cc2)c(O)c2ccccc21`, the Potency result is “inactive”.

With `COc1ccc2sc(-c3ccc(N(C)C)cc3)c(C#CC(C)(C)O)c2c1`, the Potency entry is “inactive”.

On to `Cc1cccc(NC(=O)c2sc3nc4c(c(-c5ccco5)c3c2N)CCC4)c1`, for which the Potency entry was “inactive”.

For `CC1CCCCC1NC(=O)c1cc2c(=O)n3ccccc3nc2n1C` (stereo unspecified), the Potency entry is “inactive”.

With `CCCCn1c(SCCN2CCCCC2)nc2c1c(=O)n(C)c(=O)n2C`, the Potency result was “inactive”.

With `CCN(CC)c1ccc2cc(C#N)c(=O)oc2c1`, the Potency result is “inactive”.

As to `CC(C)C[C@@H](CN1CCC[C@H]1CN1C(=O)C(=O)NC[C@@H]1Cc1ccccc1)N1C[C@H](Cc2ccccc2)N(CC2CCCCC2)C(=O)C1=O`, the Potency was 35.5 µM (active).

On to `COc1ccc(C(=O)N2CCNC(=O)C2CC(=O)Nc2ccc(C)cc2)cc1` (stereo unspecified), for which the Potency result was “inactive”.

With `COc1ccccc1-c1nnc(-c2ccc(C)cc2)o1`, the Potency entry is “inactive”.

Consider `CCOC(=O)C1(CCOC)CCCCC1=O` (stereo unspecified), for which the Potency entry is “inactive”.

`O=C(O)c1cc2cc(Cl)cc(Cl)c2oc1=O`: the Potency entry is “inactive”.

Consider `CC(=O)c1ccccc1NC(=O)COC(=O)CN1C(=O)C2CCCCC2C1=O` (stereo unspecified), for which the Potency entry was “inactive”.

Take `COc1ccc(OC)c(/C=C2\Oc3cc(OCC(=O)N4CC(O)C[C@H]4C(=O)O)ccc3C2=O)c1` (stereo partly specified): the Potency entry was “inactive”.

As for `CCCCn1cc[n+](-c2nc3ccccc3nc2[N-]S(=O)(=O)c2ccc(Cl)cc2)c1`, the Potency result is “inactive”.

Take `O=C(N=Nc1c(O)[nH]c2ccc(Br)cc12)c1ccccc1-n1cccc1`: the Potency is 17.8 µM (active).

With `Cc1c(Cl)cccc1-c1ccc(/C=C(\C#N)c2nc3ccccc3[nH]2)o1`, the Potency result was “inactive”.

On to `O=C(c1ccccc1Cl)N1N=C(c2cccs2)CC1c1cccc(O)c1` (stereo unspecified), for which the Potency result is “inactive”.

For `CC(=O)Nc1c(-c2ccccc2)nc2ccc(Cl)cn12`, the Potency result was “inactive”.

`CN(C)CCN(C(=O)C1CCCCC1)c1nc2cc3c(cc2s1)OCCO3`: the Potency entry was “inactive”.

In the case of `CC(C)(C)c1ccc(-n2nc(C#N)c(Cl)cc2=O)cc1`, the Potency was 15.8 µM (active).

In the case of `CCS(=O)(=O)c1nc(S(=O)(=O)c2ccc(C)cc2)c(N2CCN(C)CC2)s1`, the Potency result is “inactive”.

As to `Cc1nc2ccc(NC(S)=NC3CCCCC3)cc2nc1C`, the Potency result is “inactive”.

`O=C(Cn1ncc2c1-c1ccccc1OC2)Nc1ccc(Cl)cn1`: the Potency result was “inactive”.

Consider `CCC(=O)Oc1c(C(=O)CC)cc2c(C)cc(=O)oc2c1C`, for which the Potency entry is “inactive”.

For the compound `COc1ccc(CCn2c(=S)[nH]c3cc(C(=O)NCc4ccco4)ccc3c2=O)cc1OC`, the Potency was 28.2 µM (active).

Take `COc1c(OC)c2nc(O)cc3c4ccccc4n(c1=O)c23`: the Potency result was “inactive”.

As to `CCOC(=O)c1cc(-c2ccccc2)nc2nc(N3CCCCC3)sc12`, the Potency entry is “inactive”.

As to `O=C(CSc1c2c(nc3ccc(Cl)cc13)CCCC2)NCCCN1CCOCC1`, the Potency was 35.5 µM (active).

For the compound `CC1CC(=NNC(=O)C2COc3ccccc3O2)CC(C)(C)C1` (stereo unspecified), the Potency result is “inactive”.

In the case of `Cc1ccccc1N1CCN(Cc2nc(Cc3ccccc3)no2)CC1`, the Potency result is “inactive”.

With `O=C(c1ccccc1)c1cccc(C(=O)c2ccccc2)c1`, the Potency result is “inactive”.

For `COc1ccc(CCNC(=O)CCS(=O)(=O)c2ccc3nc(C)sc3c2)cc1OC`, the Potency entry is “inactive”.

With `CCNC(=S)N/N=C/c1sc(N2CCCCC2)nc1-c1cccs1`, the Potency result is “inactive”.

Consider `Cc1cc(=O)oc2c3c4c(cc12)OCCN4CCC3`, for which the Potency entry is “inactive”.

Take `O=C(Nc1cccc(NC(=O)c2cc([N+](=O)[O-])ccc2Cl)n1)c1cc([N+](=O)[O-])ccc1Cl`: the Potency is 22.4 µM (active).

Regarding `CN(C)CCNC(=O)C1CCN(Cc2cc3ccccc3n2Cc2ccccc2)CC1`, the Potency is 28.2 µM (active).

As to `NC(Cc1ccc(C(F)(F)F)cc1)c1csc(NC(=O)Nc2ccccc2)n1` (stereo unspecified), the Potency is 35.5 µM (active).

Turning to `CCOC(=O)Cc1cnc(NC(=O)CSc2nc(C)c(CC)c(O)n2)s1`, the Potency result was “inactive”.

With `C=CC[C@@H](CC(=O)N[C@H](CO)Cc1ccccc1)C(=O)N[C@H](COC(=O)[C@@H](CC=C)Cc1ccc(F)cc1)Cc1c[nH]c2ccccc12`, the Potency was 25.1 µM (active).

`CC1CCc2sc(C(=O)OCC(=O)NC(C)C)cc2C1` (stereo unspecified): the Potency result was “inactive”.

Consider `O=C(NN=C(S)Nc1ccccc1)c1ccc(O)cc1`, for which the Potency result was “inactive”.

As to `O=C(NN=C1CCCC1)NC1CCCCC1`, the Potency entry was “inactive”.

Consider `CCOC(=O)C1CCCN(CC(=O)Nc2nc(-c3ccccc3)cs2)C1` (stereo unspecified), for which the Potency entry is “inactive”.

As to `C=CCSc1nc2c(N)ncnc2n1C1OC(CO)C(O)C1O` (stereo unspecified), the Potency result is “inactive”.

`N=C(NOC(=O)COc1ccc(Br)cc1Cl)c1ccncc1`: the Potency result is “inactive”.

`CCc1nc2c(OCCC3CCCCC3)cccn2c1N(C)C(=O)C(C)C`: the Potency is 35.5 µM (active).

Take `COC(=O)[C@@]1(Cc2ccc(F)cc2)[C@H]2c3cc(C(=O)N(C)C)n(Cc4ccc(C)o4)c3C[C@H]2CN1C(=O)c1ccccc1`: the Potency is 35.5 µM (active).

Consider `COc1ccccc1C1c2[nH]c3ccccc3c2CCN1Cc1cnc(C)s1` (stereo unspecified), for which the Potency entry was “inactive”.

`CC(=O)c1cnc(SCc2ccc(Cl)cc2)nc1C`: the Potency entry was “inactive”.

Consider `COc1ccc(C2CC(c3ccccc3)=NN2C(=O)c2ccc(Cl)c([N+](=O)[O-])c2)cc1` (stereo unspecified), for which the Potency is 31.6 µM (active).

For the origin of these results see ChEMBL document CHEMBL1201862, “PubChem BioAssay data set” (2004).
